GPR151 activ – activates the human receptor GPR151; Q8TDV0; PathHunter beta-arrestin GPR151 cells, luminescence; activation, % at 11.2 µM; 650,000 compounds, 1% hits; AID 1508602; in the data active = activation above about 4.9%
Target sequence (Q8TDV0 whole entry, looked up): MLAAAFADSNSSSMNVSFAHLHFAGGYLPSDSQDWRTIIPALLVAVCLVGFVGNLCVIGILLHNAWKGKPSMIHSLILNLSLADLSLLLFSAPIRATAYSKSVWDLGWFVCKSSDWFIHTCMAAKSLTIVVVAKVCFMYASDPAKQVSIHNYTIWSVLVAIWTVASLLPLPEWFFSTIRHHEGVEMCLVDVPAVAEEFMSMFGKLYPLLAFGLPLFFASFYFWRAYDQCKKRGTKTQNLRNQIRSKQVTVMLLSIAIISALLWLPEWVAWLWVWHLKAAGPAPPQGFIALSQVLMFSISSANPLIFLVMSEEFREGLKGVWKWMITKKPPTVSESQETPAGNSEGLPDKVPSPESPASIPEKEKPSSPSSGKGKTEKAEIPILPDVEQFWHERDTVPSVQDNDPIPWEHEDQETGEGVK
FBW7 act – activators of human E3 ligase FBW7. Q969H0. AlphaScreen FBW7–phospho-cyclin E peptide binding, activator screen. normalized activity (activation), % at 26.1 µM. 650,000 compounds, 0.13% hits. AID 1259310; in the data active = normalized activity above about 1.9%;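 note: purified mutant Fbw7 with reduced substrate affinity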
TEAD-YAP block – TEAD-YAP interaction inhibition. HEK-TIYL cells, TEAD-Gal4/YAP UAS-luciferase luminescence. inhibition, % at 9.12 µM. 640,000 compounds, 1.4% hits. AID 1259422; in the data active = inhibition above about 32%
MITF inh – blocks human microphthalmia-associated transcription factor; O75030; AlphaScreen MITF homodimerization, bead proximity signal; inhibition, % at 2.6 µM; 650,000 compounds, 0.91% hits; AID 1259374; in the data active = inhibition above about 50%
MITF inh conf – human MITF inhibition, confirmation. shares compounds with MITF inh. AlphaScreen MITF homodimerization, biotin/His-MITF beads. inhibition, % at 2.6 µM. 4,700 compounds, 16% hits. AID 1259372;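 active = inhibition above a cutoff derived from the DMSO control wells, cut at about 28% in these data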;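 note: inhibitors lower the bead chemiluminescence by keeping MITF from dimerizing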
AS interf DR – AlphaScreen optical interference, dose response counter-screen | shares compounds with MITF inh | AlphaScreen optical interference counterscreen, cell-free | IC50, µM | 480 compounds, 6% hits; call rule not given here
AS interf ctr – AlphaScreen optical interference, counter-screen. shares compounds with MITF inh. LysRS AlphaScreen counterscreen, signal interference, triplicate. inhibition, % at 2.6 µM. 4,700 compounds, 7.6% hits. AID 1259376;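 active = inhibition above a cutoff derived from the DMSO control wells, cut at about 30% in these data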
Numbers stand for hits; n = inactive; x = not tested or not shown. In the library only some 3.5% were active in any assay of this set; here they are far more common.

SMILES | GPR151 activ | FBW7 act | TEAD-YAP block | MITF inh | others
COc1ccccc1NC(=O)Nc1ccnn1C1CCN(C(=O)C2C(C)(C)C2(C)C)CC1 | n | n | n | n
COc1cc(Br)c(CN2CCN(CCO)CC2)cc1OC | n | n | n | n
CN1CC=C(c2noc(CCC(=O)Nc3ccc(F)cc3Cl)n2)CC1 | n | n | n | n
COc1cc(CN2CCN(Cc3ccccc3)CC2)cc(Br)c1O | n | n | n | 51 | MITF inh conf=n;AS interf ctr=n
CC(C)N1CCN(Cc2cccc([N+](=O)[O-])c2)CC1 | n | n | n | 67.4 | MITF inh conf=n;AS interf ctr=n
Cc1cccc(N2C(=O)/C(=C/c3cccn3C)C(=O)NC2=S)c1 | n | n | n | n
O=C1NC(=O)N(c2cccc3ccccc23)C(=O)/C1=C\c1ccco1 | n | n | n | 78.3
COc1ccccc1CN1CCN(Cc2ccccc2)CC1 | n | n | n | 88 | MITF inh conf=n;AS interf ctr=n
O=C1NC(=O)N(Cc2ccco2)C(=O)/C1=C\c1ccc(-c2ccc(Cl)c(C(=O)O)c2)o1 | n | n | n | n
Oc1cccc(CN2CCN(c3ccccc3Cl)CC2)c1 | n | n | n | n
CC(C)N1CCN(Cc2ccccc2Cl)CC1 | n | n | n | 73 | MITF inh conf=n;AS interf ctr=n
Cc1ccccc1CN1CCN(c2ccc(F)cc2)CC1 | n | n | n | n
O=c1c2ccccc2nc(-c2ccccc2)n1-c1ccccc1O | n | n | n | 68 | MITF inh conf=32;AS interf DR=n;AS interf ctr=n
O=C1NC(=S)N(c2ccccc2F)C(=O)/C1=C\c1ccco1 | n | n | n | 71.6
CCOc1ccc(C2N(c3ccccn3)C(=O)C3CCCN32)cc1 (stereo not given) | n | n | n | n
O=[N+]([O-])c1ccccc1CN1CCN(c2ccc(F)cc2)CC1 | n | n | n | 54.4 | MITF inh conf=n;AS interf ctr=n
CCOC(=O)C1=C(C)NC(C)=C2C(=O)Oc3ccccc3C12 (stereo not given) | n | n | n | n
c1cc2c(cc1-c1ccc3c(c1)OCO3)COC1(CCNCC1)O2 | n | n | n | n
O=C(c1ccncc1)N1CCN(C2CC3CCC2C3)CC1 (stereo not given) | n | n | n | 63.6 | MITF inh conf=n;AS interf ctr=n
CCO/C(=C\c1sc2ccc3ccccc3c2[n+]1C)CC | n | n | n | n
CCN(CC)C(=O)c1ccc(NC(=O)C2COc3ccccc3O2)cc1 (stereo not given) | n | n | n | n
COc1ccccc1CN1CCN(C(C)C)CC1 | n | n | n | 67 | MITF inh conf=n;AS interf ctr=n
FC(F)(F)c1ccccc1CNCCc1ccc2c(c1)OCO2 | n | n | n | 55 | MITF inh conf=n;AS interf ctr=n
CCN1CCN(Cc2ccc(OC)c(Br)c2)CC1 | n | n | n | n
CCn1c(O)c(C(c2ccccn2)c2c(O)n(CC)c(=S)[nH]c2=O)c(=O)[nH]c1=S | n | n | n | 53.6 | MITF inh conf=n;AS interf ctr=56.2
SMILES | GPR151 activ | FBW7 act | TEAD-YAP block | MITF inh | others
COc1ccccc1Cn1c(SCC#N)nc2cc(C(=O)N3CCC4(CC3)OCCO4)ccc2c1=O | n | n | n | n
O=C(c1ccoc1)N1CCC2(CC1)OCc1ccccc1O2 | n | n | n | n
COc1ccc(CN2CCN(Cc3cccc(C)c3)CC2)cc1Br | n | n | n | 69.7 | MITF inh conf=n;AS interf ctr=n
Cc1ccc(N2C(=O)NC(=O)/C(=C\C=C\c3ccco3)C2=O)cc1C | n | n | n | n
CCOC(=O)C1C2NC(=S)N(c3ccccc3C)C1(C)Oc1c(OCC)cccc12 (stereo not given) | n | n | n | 60 | MITF inh conf=34;AS interf ctr=36
COc1cccc(CN2CCN(C(=O)Cc3cccnc3)[C@@H](C)C2)c1 | n | n | n | n
N#CC(C#N)=Cc1cc(C=C(C#N)C#N)c(O)o1 | n | n | n | 83.7
CCN(CC)c1ncnc2c1ncn2[C@@H]1O[C@H](COP(=O)(O)OP(=O)(O)C(Br)(Br)P(=O)(O)O)C(O)[C@@H]1O (stereo not given in full) | n | n | x | 73.0 | MITF inh conf=88.2;AS interf DR=n;AS interf ctr=n
CCn1nc(-c2ccccc2)nc2c(=O)n(C)c(=O)nc1-2 | n | n | n | n
COc1cccc(CN2CCN(Cc3ccccc3)CC2)c1O | n | n | n | n
CN1CCC2(CC1)NC(=O)C1=C(CN(C)CC1)N2 | n | n | n | n
O=C1NC(=S)N(c2ccccc2)C(=O)/C1=C\C=C\c1ccco1 | n | n | n | 74.9
C/C=C(/C)C(=O)O[C@H]1C(C)=C2[C@H]([C@@H]1OC(=O)CCCCCCC)[C@@](C)(OC(C)=O)C[C@H](OC(=O)CCC)[C@@]1(O)[C@H]2OC(=O)[C@@]1(C)O | n | n | 57 | n
CCOC(=O)C1=C(NC(=S)NC(=O)c2ccccc2)c2ccccc2CC12CCCC2 | n | n | 41.5 | n
O=C1CSC2N1CCCNC21CCCCC1 (stereo not given) | n | n | n | n
CCc1ccc(CN2CCN(Cc3ccccc3OC)CC2)cc1 | n | n | n | 72 | MITF inh conf=n;AS interf ctr=n
OCc1nnn(-c2nonc2-[n+]2nc3nonc3[n-]2)c1CO | n | n | n | n
O=C(c1ccncc1)N1CCN(C2C3CC4CC(C3)CC2C4)CC1 (stereo not given) | n | n | n | 75.6 | MITF inh conf=n;AS interf ctr=n
COc1cccc(CCNCc2cc(Br)ccc2OC)c1 | n | n | n | n
COc1ccc(N2C(=O)/C(=C\c3ccc(C)o3)C(=O)NC2=S)cc1 | n | n | n | n
CCC(C)N1CCN(Cc2ccccc2C)CC1 (stereo not given) | n | n | n | 83.2 | MITF inh conf=n;AS interf ctr=n
CCOC(=O)C1C2NC(=S)N(c3ccc(C)cc3)C1(C)Oc1c(OCC)cccc12 (stereo not given) | n | n | n | 53 | MITF inh conf=41;AS interf ctr=n
O=C(c1ccccc1)c1cc(Cl)ccc1NC(=O)c1cc2ccccc2oc1=O | n | n | n | n
CCC(C)N1CCN(Cc2ccccc2Br)CC1 (stereo not given) | n | n | n | 82.8 | MITF inh conf=n;AS interf ctr=n
Cc1ccc(COc2cc(C)cc3oc(=O)c4c(c23)CCCC4)cc1 | n | n | n | n
CC1CCCCN1S(=O)(=O)c1ccc(CCN)cc1 (stereo not given) | n | n | n | n
CC(=O)c1ccc(-c2ccc(C=C3C(=O)NC(=S)NC3=O)o2)cc1 | n | n | n | n
c1ccc(CCN2CCc3nc4cccnc4cc3C2)cc1 | n | n | n | n
O=[N+]([O-])c1cccc(CN2CCN(Cc3ccc(F)cc3)CC2)c1 | n | n | n | 65.7 | MITF inh conf=n;AS interf ctr=n
CC[C@@]1(O)C(=O)OCc2c1cc1n(c2=O)Cc2cc3c(O)cccc3nc2-1 | n | n | 78 | n

Screening data from PubChem BioAssay.
